MITF act: activators of MITF-driven TRPM1 promoter reporter, primary screen, cell-based, SK-MEL-5, luciferase, single point. activation, % at 12.5 µM. actives 0.75% (n = 300,000). SK-MEL-5 TRPM1-promoter luciferase, 24 h; % of positive control, neutral wells = 0;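 active means mean activation of at least 80% with every replicate also reaching 80%; inconclusive means mean reaches 80% but some replicate falls short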;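 further: 0% = neutral control wells and 100% = parthenolide positive control wells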
Wnt bcat act: Wnt/beta-catenin pathway activators, primary screen, cell-based, plate reader, single point. Wnt/beta-catenin reporter cell assay, activator. activation, % at 9.35 µM. actives 1.2% (n = 300,000). AID 743398, 2014; in the data active means activation above about 30%, passing the limit was not always enough; inconclusive means no clear call, values can overlap the other calls;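 further: 0% = neutral control wells and 100% = positive control wells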
MITF TRPM1 inh: inhibitors of MITF-dependent TRPM1 promoter reporter, primary screen, cell-based, SK-MEL-5, single point, luciferase. actives 0.83% (n = 330,000). inhibition, % at 12.5 µM. SK-MEL-5 TRPM1 promoter luciferase, 24 h. AID 488899, 2010;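 active means mean inhibition across replicates of 60% or more, whatever share of single replicates reaches that level; inconclusive means some that reach 60%, reason not given; inactive means mean inhibition across replicates below 60%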
LMP1 NFkB inh: EBV LMP1-driven NF-kappaB luciferase reporter inhibitors, primary screen, cell-based, luminescence, single point; actives 0.69% (n = 350,000); inhibition, % at 12.5 µM; AID 504558, 2011; LMP1-induced NF-kappaB luciferase reporter cells; in the data active means inhibition above about 41%; inconclusive means no clear call, values can overlap the other calls;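 further: 0% = neutral control wells and 100% = reference inhibitor control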
C2C12 statin: suppressors of statin myotoxicity in C2C12 myotubes, primary screen, cell-based, single point, plate reader; actives 0.78% (n = 330,000); rescue of ATP level, % at 7.49 µM; AID 602340, 2012; C2C12 myotubes + simvastatin, ATP luminescence, 48 h; scaled: DMSO 0, geranylgeraniol control 100;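 active means mean ATP rescue above about 67%, or every replicate alone reaching that limit, limit read from the data, passing the limit was not always enough; inconclusive means no clear call, values can overlap the other calls; inactive means mean under the limit and some replicate under it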;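 further: myotubes were challenged with 10 µM simvastatin during compound exposure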
esBAF inh: Bmi1 luciferase reporter increase in mESCs, primary screen, esBAF inhibitor project, mouse ES cells, Bmi1 luciferase knock-in, single point; 24 h; 100% = twice the neutral-well signal; actives 2% (n = 350,000); reporter increase, % at 12.5 µM; in the data active means activation above about 40%; inconclusive means no clear call, values can overlap the other calls;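 further: 0% = median of the plate's neutral control wells and 100% = double that signal; a rise in the Bmi1 reporter signal indicates esBAF inhibition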
esBAF Ring1 qPCR: Ring1 mRNA increase in mouse ESCs, confirmation, esBAF inhibitor project, cell-based, mouse ESC, RT-qPCR, cherry-pick; shares compounds with esBAF inh; mouse ESC E14, Ring1 mRNA RT-qPCR fold change; fold change at 33 µM; 550 tested, under 10 active;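 active means Ring1 gene expression raised more than 2-fold over untreated cells in both replicates at either tested dose; inconclusive means only one replicate above 2-fold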;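 further: Ring1 transcript normalised to actin housekeeping signal by TaqMan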
Fgf4 repress: Fgf4 mRNA decrease in mouse ESCs, confirmation, esBAF inhibitor project, cell-based, mouse ESC, RT-qPCR, cherry-pick; mouse ESC E14, Fgf4 mRNA qPCR fold change; stronger effect = lower value; Fgf4 expression fold change at 33 µM; shares compounds with esBAF inh; actives 4% (n = 550);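 active means Fgf4 expression under 0.8 fold of control in both repeat measurements at one or both tested doses; inconclusive means under 0.8 fold in just a single repeat measurement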;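 further: Fgf4 transcript normalised to actin in duplex TaqMan qPCR; cells exposed to compound for 24 h before lysis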
Bmi1 derepress: esBAF inhibition via Bmi1 de-repression, confirmation, cell-based, RT-qPCR, mouse ESC, single point, cherry-pick; shares compounds with esBAF inh; 550 tested, under 10 active; fold change at 33 µM; AID 743180, 2013; mouse ESE14 ES cells, Bmi1 mRNA qPCR fold; stronger effect = higher value;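 active means Bmi1 expression fold change above 6 at either tested concentration, seen in replicate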
A549 cytotox: A549 cell cytotoxicity, cytotoxicity control, plate reader, single point, cherry-pick | shares compounds with esBAF inh | cell viability change % (negative = cytotoxic), % at 25 µM, hits read low | 550 tested, under 10 active; call rule not given here
HepG2 cytotox SP: HepG2 cell cytotoxicity, cytotoxicity control, plate reader, single point, cherry-pick; actives 4% (n = 550); shares compounds with esBAF inh; stronger effect = lower value; AID 743189, 2013; activity change, negative = inhibition, % at 25 µM; in the data active means activity change below about -50%
HEK293 cytotox SP: HEK293 cell cytotoxicity, cytotoxicity control, plate reader, single point, cherry-pick; shares compounds with esBAF inh; activity change, negative = inhibition, % at 25 µM, hits read low; actives 3% (n = 550); AID 743190, 2013; in the data active means activity change below about -38%, passing the limit was not always enough
The depositor's hits bear a star; ? = inconclusive; . = no result shown. In the library only some 4% were active in any assay of this set; here they are far more common.

SMILES	MITF act	Wnt bcat act	MITF TRPM1 inh	LMP1 NFkB inh	C2C12 statin	esBAF inh	others
CCOC(=O)Cc1cnc(NC(=O)CSc2nc(N)cc(=O)[nH]2)s1	7.5	-0.7	-9.8	-2.5	-2.5	4.9
C[C@@H]1CN([C@@H](C)CO)C(=O)c2cc(NC(=O)Cc3cn(C)c4ccccc34)ccc2O[C@@H]1CN(C)CC1CC1	.	.	.	.	36.2	2.3
CN(C(=O)COC(=O)c1cccnc1Cl)C1CCCCC1	49.7	-0.4	-47.0	-3.0	-2.2	55.8*
COCC#Cc1cnc2c(c1)C(=O)N([C@H](C)CO)C[C@H](C)[C@H](CN(C)C(=O)Nc1ccc(OC)cc1)O2	.	.	.	.	-128.0	-6.7
Cc1cc(SCC(=O)N(C)c2c(N)n(Cc3ccccc3)c(=O)[nH]c2=O)nc2ccccc12	4.3	-1.3	-1.2	6.2	.	.
Cc1cc(C)c2c(CN(C)Cc3ccccc3)cc(=O)oc2c1	.	11.6	.	.	4.9	62.5*	esBAF Ring1 qPCR=1.19;Fgf4 repress=?;Bmi1 derepress=1.5;A549 cytotox=-10.9;HepG2 cytotox SP=-7.2;HEK293 cytotox SP=-52.8*
O=C(CSC(=S)N1CCCC1)N/N=C/c1c(O)[nH]c(=S)[nH]c1=O	6.9	-0.9	-3.9	3.0	5.8	-1.2
Cc1cc(C2=NNC(=NC3CCCCC3)SC2)c(C)n1-c1c(C)n(C)n(-c2ccccc2)c1=O	3.0	-2.9	0.0	-10.3	2.6	17.6
O=c1c2ccccc2sc2ccccc12	35.8	14.1	-38.5	-6.9	-0.4	57.5*	esBAF Ring1 qPCR=0.963;Fgf4 repress=1.05;Bmi1 derepress=2.04;A549 cytotox=-13.4;HepG2 cytotox SP=7.1;HEK293 cytotox SP=-13.9
Cc1cccc(/N=C/c2sc3ccccc3c2O)n1	27.4	46.0*	-26.3	-33.0	1.4	16.0
COc1ccc(Cc2nc3ccc(C(=O)NCCCSC)cc3o2)cc1OC	.	19.7	-28.4	-12.9	4.7	77.1*	esBAF Ring1 qPCR=0.943;Fgf4 repress=0.974;Bmi1 derepress=1.29;A549 cytotox=-9.0;HepG2 cytotox SP=-45.9;HEK293 cytotox SP=-5.2
COc1cccc(NC(=O)N[C@@H]2CC[C@H](CC(=O)NCc3ccncn3)O[C@H]2CO)c1	.	.	.	.	6.2	-2.3
Cc1cnn(C(=S)NCc2ccc(Cl)cc2)c1	.	-1.6	.	.	.	.
Oc1ccc(Br)cc1/C=N/N1CCN(Cc2ccccc2)CC1	26.8	.	-30.3	-12.5	27.6	20.3
CCNc1nc(Oc2ccc(C(=O)OC)cc2)nc(N(C)C)n1	5.0	.	-3.1	-2.4	6.7	4.3
CCC(=O)N(C)C[C@@H]1Oc2cc(-c3ccc(C#N)cc3)ccc2S(=O)(=O)N([C@H](C)CO)C[C@@H]1C	.	.	.	.	-4.5	4.9
COc1ccc(C2=NOC(C(=O)NCc3cccs3)C2)cc1 (configuration not stated)	5.0	0.0	-1.7	-5.5	96.7*	-3.2
COc1ccc(S(=O)(=O)Nc2cc(C(=O)NC3CCCCCC3)ccc2N2CCOCC2)cc1	48.1	.	-43.7	-11.4	-12.2	37.7	esBAF Ring1 qPCR=1.06;Fgf4 repress=1;Bmi1 derepress=1.85;A549 cytotox=3.7;HepG2 cytotox SP=-46.1;HEK293 cytotox SP=-4.7
CCn1nnc(-c2ccccc2NC(=O)c2cccc(-n3cnnn3)c2)n1	12.0	-1.8	-15.1	2.5	-29.5	-4.7
CCN(Cc1ccccc1)S(=O)(=O)c1ccc(OC)c2ncccc12	4.8	11.4	0.3	0.2	.	.
CCOC(=O)c1cc(C(=O)NN)c(=O)[nH]c1C	0.7	8.1	-2.6	-13.1	-8.0	17.1
COC(=O)c1ccc2c(=O)n(C3CCCCC3)c(SCC#N)nc2c1	.	-5.5	-8.2	-12.8	5.4	-1.0
CCOC(=O)N/N=C\c1ccc([N+](=O)[O-])o1	-24.2	-15.6	20.4	3.5	17.4	-7.1
O=C(NC1CCCCC1)c1ccc(-c2ccccc2)cc1	68.2	22.0	-73.7	-17.1	-13.1	70.2*	esBAF Ring1 qPCR=1.37;Fgf4 repress=0.99;Bmi1 derepress=1.51;A549 cytotox=-3.2;HepG2 cytotox SP=-34.1;HEK293 cytotox SP=-6.1
O=C(Nc1nc2c(s1)CCc1ccccc1-2)c1cccs1	22.5	.	-25.6	-28.6	-12.9	71.4*	esBAF Ring1 qPCR=1.82;Fgf4 repress=?;Bmi1 derepress=2.25;A549 cytotox=-2.9;HepG2 cytotox SP=-5.2;HEK293 cytotox SP=11.7
Cc1ccc(NC(=O)C2CCCN(C(=O)c3ccc(Cl)cc3)C2)cc1C (configuration not stated)	63.7	7.8	-63.5	-12.5	-4.0	68.9*	esBAF Ring1 qPCR=0.981;Fgf4 repress=1.09;Bmi1 derepress=1.46;A549 cytotox=-7.2;HepG2 cytotox SP=-29.0;HEK293 cytotox SP=-31.6
Cc1csc(-c2ccc3cc(Cl)cc(Cl)c3n2)n1	.	3.8	.	.	-8.6	70.9*	esBAF Ring1 qPCR=1.15;Fgf4 repress=0.972;Bmi1 derepress=1.55;A549 cytotox=-10.5;HepG2 cytotox SP=27.5;HEK293 cytotox SP=-11.3
COc1ccc(-c2cn3cccc(C)c3n2)cc1F	91.5*	33.1*	-88.5	-37.8	.	.
CC(Oc1ccccc1)C(=O)N1CCC2(CC1)Oc1ccc(F)cc1C(=O)C21CC(c2ccccc2)=NO1 (configuration not stated)	18.7	-4.1	-17.9	5.7	-2.5	-6.0
Nc1ccc2c(c1)Cc1cc(N)c(Cl)cc1-2	32.5	-3.7	-34.9	-5.7	17.5	88.3*	esBAF Ring1 qPCR=1.36;Fgf4 repress=0.995;Bmi1 derepress=1.6;A549 cytotox=-8.3;HepG2 cytotox SP=-40.7;HEK293 cytotox SP=9.0

Assay outcomes as filed in PubChem BioAssay.
